Test results published in PubChem BioAssay AID2705 (National Center for Advancing Translational Sciences (NCATS), 2010).
Some of the results follow. Results filed as inconclusive are left out. The source made the active and inactive calls. Calls come from the whole dose curve; as a rule, active = well fitted inhibition curve with a large enough effect; inconclusive = small, poorly fitted or top-dose-only effect; inactive = flat fitted curve, though single readings scatter.

biological target: Dual specificity tyrosine-phosphorylation-regulated kinase 1A (Homo sapiens) (UniProt Q13627); assay: Assay for Inhibitors of Dual-Specificity Tyrosine-(Y)-Phosphorylation Regulated Kinase 1A (Kinase-Glo assay); details: recombinant DYRK1A, Kinase-Glo ATP depletion luminescence
Text: NIH Molecular Libraries Probe Production Centers Network [MLPCN] NIH Chemical Genomics Center [NCGC] MLSCN Grant: 1R03MH084827-01 PI Name: Tom Misteli NCGC Assay Overview: The CMGC group of protein kinases which includes CDK-like kinases (Clk) and Dyks are essential kinases found in all eukaryotes. Clks have been implicated to play a role in the regulation of alternative splicing; while Dyrks, in particular over expression of Dyrk1A, has been linked to diseases as Down syndrome (DS; OMIM 190685) and Alzheimer disease (AD; OMIM 104300). Among the members of the CMGC group, the Clks and the Dyrks are very closely related therefore to determine validity and selectivity of an active compound observed in the CLK4 qHTS screen (AID:1770), a bioluminescent counter-screen against Dyrk1A was developed. In addition, potent and selective compounds against Dyrk1A were identified to further assess the role of this enzyme in DS and AD. Dyrk1A (Invitrogen, cat # PV3785) was assayed using ATP and DYRKtide (AnaSpec, cat# 62698) as substrates. Promega Kinase-Glo (cat# V6712) technology was used to detect the residual ATP following kinetic reaction. The Kinase-Glo Plus contains Ultra-Glo [5] luciferase and D-luciferin which generates a bioluminescence signal from the remaining ATP. No enzyme and harmine (Sigma, cat # 286044-1G), a compound shown to inhibit Dyrks were used as a positive control; while DMSO treatment was used as a negative control.
NCGC Assay Protocol Summary: Two uL/well of substrate solution (8uM Dyrktide, 2uM ATP, 25mM Tris-HCl pH 7.5, 10mM MgCl2 , 0.5mM EGTA, 5mM cystein, 0.01% Triton X-100 final concentration) was dispensed into 1536-well assay plates (Greiner, solid white, medium-binding plates) with Aurora Discovery BioRAPTR Flying Reagent Dispenser (FRD, Beckton-Dickenson). Compound solution (23 nL) was transferred to the assay plate using Kalypsys pin tool equipped with a 1536-pin tool. One uL/well enzyme solution (5nM Dyrk1A, 25mM Tris-HCl pH7.5, 10mM MgCl2, 0.5mM EGTA, 5mM cystein, 0.01% Triton X-100 final concentration) was then added using FRD yielding a total kinase reaction volume of 3uL/well. After 2 hours of room temperature incubation, 3uL Kinase-Glo detection reagent was added for a final assay volume of 6uL/well. The plates were spun for 30 seconds (1000 rpm) and incubated at ambient temperature for 2 minutes followed by a luminescence read using Perkin Elmer ViewLux plate reader at 3 seconds exposure time and 2x binning.

Potency, active:
Cc1nc(C)c(-c2ccc3ncnc(NCc4ncc[nH]4)c3c2)s1 5.19 µM
c1coc(CCNc2ncnc3ccc(-c4ccc5c(c4)OCO5)cc23)c1 0.164 µM
Cc1nc(CNc2ncnc3ccc(-c4ccc5c(c4)OCO5)cc23)cs1 0.292 µM
CN(Cc1cncn1C)c1ncnc2ccc(-c3ccc4c(c3)OCO4)cc12 2.6 µM
